Only some compounds are listed: those with a hit (about 1.6% of all), similar ones and a draw of the others.
KCNQ2 pot – potentiators of rat KCNQ2 potassium channel; AID 2239; B-score at 10 µM; O88943; CHO-K1 KCNQ2, FluxOR thallium flux fluorescence; hits give high values; hit rate 0.54% among 310,000;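 active means fluorescence ratio B-score at least 3 SD of library B-scores, with initial fluorescence B-score within 3 of them, cut at about 5.3 in these data; same plate scores as AID 2156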;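 further: B-score of peak minus minimum over baseline fluorescence ratio after K+ and Tl+ stimulus; positive B-score means potentiation of KCNQ2 with more thallium influx and brighter signal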
KCNQ2 inh – blocks the rat KCNQ2 potassium channel; O88943; CHO-K1 KCNQ2, FluxOR thallium flux, 20 min; hits give low values; B-score at 10 µM; hit rate 1.1% among 310,000; AID 2156;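 active means fluorescence ratio B-score at most minus 3 library SDs, with starting brightness B-score within 2 library SDs, cut at about -5.5 in these data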
Kir21 confirm – confirmation of mouse Kir2.1 potassium channel inhibitors | Kir2.1-expressing cells, FluxOR thallium flux fluorescence; hits give low values | shares compounds with KCNQ2 pot | AID 2032 | hit rate 41% among 2,300 | Tl flux remaining, % of negative control (hits give low values), % at 10 µM;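 active means Primary-screen hit whose thallium flux fell at least 3 control SD below untreated wells in both duplicates, with normal baseline fluorescence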;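 further: 0% = blank wells without stimulus and 100% = stimulated no-compound controls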
Target sequence (P35561 whole entry, looked up): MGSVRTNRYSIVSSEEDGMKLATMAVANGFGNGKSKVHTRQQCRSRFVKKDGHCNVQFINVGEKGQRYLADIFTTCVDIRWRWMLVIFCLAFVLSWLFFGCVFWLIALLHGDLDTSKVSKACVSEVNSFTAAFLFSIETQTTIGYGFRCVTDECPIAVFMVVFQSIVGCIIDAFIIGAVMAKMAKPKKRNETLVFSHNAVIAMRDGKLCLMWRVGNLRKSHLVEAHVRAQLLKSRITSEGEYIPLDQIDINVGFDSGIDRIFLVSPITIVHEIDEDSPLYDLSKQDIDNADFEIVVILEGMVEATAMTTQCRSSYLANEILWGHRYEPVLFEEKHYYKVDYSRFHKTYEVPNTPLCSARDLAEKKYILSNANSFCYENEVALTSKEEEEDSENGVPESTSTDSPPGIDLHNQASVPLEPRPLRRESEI
HEK293 Tl flux – alters thallium flux in parental HEK293 cells, Kir2.1 counter-screen. FluxOR thallium flux fluorescence; 0% = unstimulated blank wells. hit rate 19% among 2,300. FluxOR signal as % of negative control (100 = no effect), % at 10 µM. shares compounds with KCNQ2 pot;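 active means dye signal at least 3 control SD above or below untreated wells in both duplicates, raw fluorescence within 3, either direction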;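 further: percent is based on the flux ratio of peak minus minimum fluorescence over baseline F0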
CHO-K1 ctr – counter-screen for KCNQ2 potentiators: effect in parental CHO-K1 cells | AID 2282 | FluxOR thallium flux fluorescence; zero = vehicle mean+3SD, 100% = vehicle-minus-blank window | activity increase over 3SD of controls, % at 10 µM | hit rate 43% among 1,200 | shares compounds with KCNQ2 pot;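 active means signal rise of at least 3 SD above the untreated control mean, in both duplicate wells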;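 further: counter screen of KCNQ2 potentiator hits so any rise reflects channel-independent effects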
KCNQ1 pot spec – selectivity of KCNQ2 potentiators: effect on human KCNQ1; shares compounds with KCNQ2 pot; CHO KCNQ1 stable, FluxOR thallium flux fluorescence; beyond 3SD, as % of vehicle-control signal; activation over 3SD threshold, % at 10 µM; hit rate 28% among 1,200; AID 2283;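 active means fluorescence ratio rise of at least 3 SD of vehicle wells above their mean, in both replicate wells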;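 further: 0% = vehicle mean plus 3 SD and 100% = vehicle minus unstimulated blank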
KCNQ2 pot confirm – rat KCNQ2 channel potentiator confirmation. shares compounds with KCNQ2 pot. CHO-KCNQ2 cells, FluxOR thallium flux fluorescence. potentiation, less the hit threshold, % at 10 µM. hit rate 68% among 1,200;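 active means fluorescence ratio rising 3 SD or more over the vehicle control mean in both replicates, plus primary screen hit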;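 further: peak minus minimum thallium fluorescence divided by baseline after K/Tl stimulus; 0% = vehicle mean plus 3 SD and 100% = vehicle minus unstimulated blank difference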
Kir21 spec – mouse Kir2.1 off-target activity of KCNQ2 potentiators; hit rate 2% among 1,200; shares compounds with KCNQ2 pot; activity over 3SD threshold, % at 10 µM; HEK293 Kir2.1, FluxOR thallium flux fluorescence;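 active means fluorescence ratio rise of at least 3 SD above the vehicle-control mean, seen in both replicates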;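 further: 0% = vehicle mean plus 3 SD and 100% = vehicle minus no-stimulus blank window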
KCNQ2 W236L pot – potentiates the retigabine-insensitive rat KCNQ2 W236L mutant channel. shares compounds with KCNQ2 pot. CHO KCNQ2-W236L, automated patch clamp current. current increase over 3SD of negative controls (%), hits give high values, % at 25 µM. hit rate 10% among 940. AID 2558;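 active means current increase at least 3 SD of the untreated controls above them in both duplicate recordings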
* = called active by the depositor.

CN1C(=O)C(=Cc2c(OCc3cnc(Cl)s3)ccc3ccccc23)C(=O)N(C)C1=O was read as KCNQ2 inh inactive.
Oc1cccc2nc3ccccc3nc12 was read as KCNQ2 pot 12*, KCNQ2 inh inactive, Kir21 confirm inactive, HEK293 Tl flux inactive, CHO-K1 ctr -14, KCNQ1 pot spec -6, KCNQ2 pot confirm 7.1*, Kir21 spec -35 and KCNQ2 W236L pot inactive.
Cc1cccc(CCNCc2cc3cccc(C)c3[nH]c2=O)c1 was read as KCNQ2 pot 1.1, KCNQ2 inh inactive, Kir21 confirm 52%* and HEK293 Tl flux inactive.
Screening Cc1c(O)ccc(C(=O)CN2CC(C)OC(C)C2)c1O (configuration not stated) returned KCNQ2 pot 1.6 and KCNQ2 inh inactive.
`CN(C(=O)CNC(=O)OCc1ccccc1)c1ccc(Br)cc1C(=O)c1ccccc1Cl` gave KCNQ2 pot 0.51 and KCNQ2 inh inactive.
CCN(CC)P(=O)(/C=C(\Cl)c1ccccc1)/C=C(\Cl)c1ccccc1 was read as KCNQ2 pot -5.9 and KCNQ2 inh -5.9*.
Cc1cc(-c2ccccc2)cc(C)[n+]1Cc1ccccc1 was read as KCNQ2 pot 1.8 and KCNQ2 inh inactive.
O=c1[nH]c(=S)[nH]c(O)c1/C=N/N1CCOCC1 was read as KCNQ2 inh inactive.
For COc1ccc(CNCCc2ccc3c(c2)OCO3)cc1Br the results were KCNQ2 inh inactive, Kir21 confirm 16%* and HEK293 Tl flux inactive.
O=P1(Nc2cccnc2)COc2ccccc2OC1 was read as KCNQ2 inh inactive.
`CCCN1CCCC(C(=O)c2cc(C)c(OC)c(C)c2)C1` (configuration not stated) gave KCNQ2 inh inactive.
`Cc1[nH]c2ccc(OC(F)(F)F)cc2c1CCNCc1ccc(Cl)cc1` gave KCNQ2 pot -7.7, KCNQ2 inh -7.7*, Kir21 confirm 16%* and HEK293 Tl flux inactive.
`Cc1cccc(NC(=S)N2CC3CC(C2)c2cccc(=O)n2C3)c1C` (configuration not stated) gave KCNQ2 inh inactive.
Screening Cc1nc2ccccc2c(=O)n1/N=C/c1cc(Br)cc(Br)c1O returned KCNQ2 pot 8.1*, KCNQ2 inh inactive, Kir21 confirm inactive, HEK293 Tl flux inactive, CHO-K1 ctr 11*, KCNQ1 pot spec -15, KCNQ2 pot confirm -26 and Kir21 spec -33.
O=C1C(=O)c2cccc3cccc1c23 was read as KCNQ2 inh inactive.
`COc1cccc(C(=O)C2CCCN(Cc3ccc(F)cc3)C2)c1` (configuration not stated) gave KCNQ2 pot 1.5 and KCNQ2 inh inactive.
`CC1CCSP(=O)(Oc2ccccc2)O1` (configuration not stated) gave KCNQ2 pot 1.4 and KCNQ2 inh inactive.
For O=C(O)CSC(=S)N1CC2CC(C1)c1cccc(=O)n1C2 (configuration not stated) the results were KCNQ2 inh inactive.
`O=c1[nH]c(Cl)ccc1CN1CCOCC1` gave KCNQ2 inh inactive.
COc1cccc(C(=O)C2CN(C)CC2c2ccc(Cl)cc2)c1 (configuration not stated) was read as KCNQ2 inh inactive, Kir21 confirm 38%* and HEK293 Tl flux inactive.

High-throughput results: PubChem BioAssay, Johns Hopkins Ion Channel Center
